For 40 sequences, PBM binding z-score results are on record in the supplement of paper PMC6555819.

This assay concerns VDR:RXRa (NR concentration 270 nM, RXRa partner concentration 90 nM). The experiment in a line: PBM binding z-score (relative to random genomic background probes); higher = stronger binding; sequences stand for … in GC…GCGATTGACAGCGTAGAATGAAGG
The protocol: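 Protein-binding microarray (Agilent 4x180K custom design, double-stranded 60-nt probes: 5' GC cap, 34-nt variable region, 24-nt constant primer region; full probe sequence given). Purified or IVT nuclear receptor:RXRα heterodimers (3:1 NR:RXRα, mostly 270:90 nM) or homodimers were incubated for 1 h in PBS with 2% milk and no ligand, then detected with Alexa488 antibodies. Fluorescence from o1-orientation probes (~5 replicates averaged) was converted to z-scores against 500 random hg19 background probes. Variable regions are seed direct-repeat (DR0–DR5) sites, all their single-nucleotide variants and half-site ablations.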
TCTAGCAGGCCAGCGGGTCACTCAAGAGGTACGG yielded a PBM binding z-score of 0.435.
The value for TCAGATAGGTAATACAGGTGAAAGTCGGCATCTA was 0.887; that for TTACCAAGGTGAAAGGTCGTTGTTGCACGCCTTG was 3.24; that for TCTTGTAGATCAACAGGAGGTTAAGGAAGATCGA was 0.488.
The value for ATCGAAAGGTCGACGGGGTGAGTATACACCGTTT was 5.62; that for CGTCCAATGTCAAAGGTCAGTGAAGAGATGACGG was 3.72; that for AGAACGAGGGCACGCTGAGTGGATAGCAGAGTAG was 0.617.
The value for CCTATCAGGCCAGGGTCACTCAAGCATTTCGCTT was 2.73; that for CCTAGCATGCCAATCTGGGTCACTCAAGGCTTGA was 0.733; that for GATACAGGGTCAAGGCCAGAGGACGCGTATTGAT was 4.11.
Sequence TTACCAAAGTGAAGGTCGTTGATCCCTCTGTAGA returned a PBM binding z-score of 0.954.
With GCTCCTAGGTCAGGTTGGTCAGCTAACGGGTACG, the PBM binding z-score was found to be 0.913.
The value for AGAATGAGGTTATACGTAGATAAGGGAAGAAAGT was 1.47.
The sequence TCTGCTAGATCAGTTGGTCAGCTAACGAGCTGCC had a PBM binding z-score of -0.706.
Consider CCTTACGGGTCACGAGGTTATAGAACGACGAGCG, for which the PBM binding z-score was determined as 5.31.
Consider ACTTTTAGTTGAGACGAGGGCAACCGATAGGTTG, for which the PBM binding z-score was 0.832.
The value for TCAGACAGGTGAAGGAAACTCAGGTACGCAGTCG was 0.447; that for CAGGCTAGGTCAGGGCCAGTATAGGAGGAACGTT was 0.258.
The value for CACACTAGGTCACGAAAGGTCAAAGTCGAATGAC was 7.02; that for TCGTATAGGTAAAGGTGAAAGTCGAACGATATGA was 0.788; that for ACTCGGAGGACAAAGGTCAGACCTACGCCAGTGA was 3.52.
On to ATCTCTAGGTTACAAGTTCAGTGAAAGAGAGGAC, for which the PBM binding z-score amounted to 2.7.
The value for CGAACTAGGTCAAGGACAGAGAATCTCCGCACGC was 1.02; that for GCGACTGGGGCATCAGCAGGTGACCATAACTTAA was -0.635.
Consider GATACAGGGTCAGCTAGAGGCGAGAGTATGGAAA, for which the PBM binding z-score stood at 2.6.
On to ACAGACAGGTGAGTGACGGTAACTCAGCTGGACG, for which the PBM binding z-score was -0.336.
The value for GATACAGGGTCAGCTAGAGGCCAGAGCATGGAAA was 3.04; that for CCTACTGGGCCAAAGGTCATTGAATCCAATGCTC was 4.86; that for GTACCAAGGTGAATAGGTGGTTGATGAGTAGGCG was -0.165.
The value for CCTAGTAGGCCAATCTGGGTCACTCAAGGCTTGA was 0.875; that for CGAACTAGGTCAGAACAGGACAGTAAAGGATGAT was 0.971.
With TCATATAGGTAGATGCTAGGTGAAAGTCCGATCT, the PBM binding z-score came to 0.638.
The value for GCTGCTATGTCAGGTTGGTCAGCTAACGGGTACG was -0.421.
The value for CGTCCAAGGTCATAGGAGGTCAGTAAAGACAGAT was 6.61.
The value for GCTAGCAGGCCATTTGGCTCACTCAATGACGGGC was -0.942; that for TCATATAGGTAATACGGGTGAAAGTCGGCATCTA was 1.25.
Consider AGAATGACGTTACCAAAGATCAGGGAAACGCTTG, for which the PBM binding z-score was -0.434.
Turning to CAAACTAGGACACGAAAGGTCAAAGTCGAATGAC, the PBM binding z-score came out at 4.78.
The value for CAAACTAGGTCACGAAAGGACAAAGTCGAATGAC was 4.23; that for GATACAGTGTCAGCTAGAGGCCAGAGTATGGAAA was -0.468.
